Assay outcomes as filed in PubChem BioAssay.
The list is not random: actives were taken first. Their share in the collection is about 19%.
IL1B secr inh = inhibitors of inflammasome signaling (IL-1 beta secretion). THP-1 LPS/ATP IL-1B secretion, AlphaLISA, 16 h; hits give low values. activity change, % at 57.5 µM. actives 4.7% (n = 360,000); in the data active = activity change below about -50%; inconclusive = mostly about -30% to -49%
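Secreted IL-1B measured by AlphaLISA bead assay after 16 h compound exposure of THP-1 cells; compounds (final up to 57.5 uM) added 1 h before LPS (250 ng/mL) and ATP (1.25 mM) stimulation; lower signal means less secretion.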
HT1080-NT tox = kills 2HG-producing HT-1080-NT fibrosarcoma cells. HT-1080-NT fibrosarcoma viability, CellTiter-Glo ATP luminescence, 48 h. Potency, µM (titrated, usually from 46.1 µM), actives largely listed as cytotoxic. actives 1.6% (n = 360,000). AID 686970;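 note: NT is the 2HG producing partner of a matched IDH1 knockdown line; nearly all actives have a fitted effect of over 55% in size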
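HT-1080-NT fibrosarcoma cells (2HG-overproducing), 750 cells/well in RPMI with 5% FBS, dosed after 2 h and incubated 48 h at 37C. CellTiter-Glo luminescence normalized to DMSO and no-cell wells; concentration-response curves fitted and classed.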
ELG1 DNA repair = inhibitors of ELG1-dependent DNA repair in HEK293T cells; HEK293T ELG1-luciferase reporter, luminescence, 16 h; DNA damage induced by 5-fluorouridine; Potency, µM (highest dose often 46.1 µM), usual class: inhibitors; actives 2.3% (n = 330,000); note: nearly all actives have a fitted effect of over 55% in size
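Luminescence from the luciferase reporter, measured 30 min after ONE-Glo reagent at room temperature, was the read-out. Beforehand, 2,000 cells per well were exposed for 16 hr at 37 °C to 5-fluorouridine together with compound or vehicle.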
HT1080 IDH1KD tx = toxicity to HT-1080 IDH1 knockdown cells (counter line); HT-1080 IDH1 knockdown viability, ATP luminescence, 48 h; Potency, µM (top dose mostly 46.1 µM), usual class: cytotoxic; actives 2% (n = 360,000)
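Luminescent ATP read-out (CellTiter-Glo, 10 min at room temperature) after 48 h compound exposure at 37 °C gave viability of IDH1-knockdown HT-1080 cells. Activity was normalised to DMSO and cell-free wells, then fitted as concentration-response curves.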
TDP1 cell CPT = growth inhibition of DT40 Tdp1-/-;hTDP1 cells with camptothecin (screen for TDP1 inhibitors) | chicken DT40 Tdp1-/-;hTDP1 cells + 20 nM CPT, ATP luminescence, 48 h | actives 12% (n = 420,000) | AID 686979 | Potency, µM (titrated, usually from 46.2 µM), actives largely listed as inhibitors; note: nearly all actives have a fitted effect of over 55% in size
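Chicken DT40 Tdp1-/- cells stably complemented with human TDP1 were seeded at 400 cells/well in medium containing 20 nM camptothecin, exposed to pin-transferred compounds, and grown at 37 °C for at least 48 hr. Viability was read as ATP luminescence.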
TDP1 cell noCPT = qHTS for Inhibitors of human tyrosyl-DNA phosphodiesterase 1 (TDP1): qHTS in cells in absence of CPT; Potency, µM (top dose mostly 46.2 µM), most hits filed as inhibitors; DT40 Tdp1-/- hTDP1 cells, no CPT, ATP luminescence, 48 h; AID 686978, 2013; actives 15% (n = 420,000); note: nearly all actives have a fitted effect of over 55% in size
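Camptothecin absent (DMSO only). Human TDP1-complemented DT40 knockout cells, 400 cells/well, 37 °C for minimum 48 hr; ATP measured via CellTiter-Glo, 30 min dark incubation, luminescence.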
Each line names hits and unclear results; the compound was inactive in the other large screens. Unless noted, calls come from the whole dose curve; as a rule, active = well fitted curve in the direction sought with a large enough effect; inconclusive = small, poorly fitted or top-dose-only effect, or another doubt; inactive = no such curve, though single readings can be large; an effect the other way counts as inactive or inconclusive.

Cc1ccc(C)c(N2CCN(C(=O)C3CCCN(c4ncnc5c4nc4n5CCCCC4)C3)CC2)c1 (stereo unspecified)	IL1B secr inh inconclusive, ELG1 DNA repair 13µM, TDP1 cell CPT 16.4µM, TDP1 cell noCPT 23.1µM
O=C(CCCCCN1C(=O)[C@@H]2Cc3ccccc3CN2C1=O)Nc1cccc(F)c1	ELG1 DNA repair inconclusive, TDP1 cell CPT inconclusive, TDP1 cell noCPT 14.6µM
CC(=O)Nc1ccc(NC(=O)C(Sc2ccccc2)c2ccccc2)cc1 (stereo unspecified)	ELG1 DNA repair inconclusive
CC(C)C[C@H]1CN=C(Nc2ccccc2)N1CC1CCCC1	TDP1 cell CPT inconclusive, TDP1 cell noCPT 16µM
Cc1cccc(C)c1NC(=O)COC(=O)c1ccccc1[N+](=O)[O-]	none
COc1ccccc1CC(=O)N1CCN(c2cccc(Cl)c2)CC1	none
Cc1nn(CC(=O)NC2(C#N)CCCCC2)c(C)c1[N+](=O)[O-]	none
O=C(CCNC(=O)c1ccc([N+](=O)[O-])cc1)Nc1ccc(Cl)c(S(=O)(=O)N2CCOCC2)c1	ELG1 DNA repair 18µM, TDP1 cell noCPT inconclusive
O=S(=O)(c1ccc(Cl)cc1)N1CCC(c2nc3ccccc3[nH]2)CC1	HT1080 IDH1KD tx inconclusive, TDP1 cell CPT inconclusive, TDP1 cell noCPT 12µM
CCOC(=O)[C@]12CCCC=C1N(Cc1ccccc1)C(=O)[C@H](CC(=O)NCC1CCCCC1)C2	IL1B secr inh inconclusive, TDP1 cell CPT inconclusive, TDP1 cell noCPT inconclusive (no result: ELG1 DNA repair)
COC(=O)CCCn1cc(CN(C)C2CN(Cc3cn(CCCC(=O)OC)nn3)S(=O)(=O)C2)nn1 (stereo unspecified)	none (no result: ELG1 DNA repair)
CC(C)CNc1nnnc2c1sc1nc(N3CCOCC3)c3c(c12)CCCC3	ELG1 DNA repair inconclusive, TDP1 cell CPT inconclusive, TDP1 cell noCPT inconclusive
CC1=C(C(=O)NCc2ccccc2C)C2(CCCCCC2)OC1=O	TDP1 cell CPT inconclusive (no result: IL1B secr inh, HT1080-NT tox, ELG1 DNA repair, HT1080 IDH1KD tx)
Cc1cc(C)cc(NC(=S)/C(=C(\[O-])c2ccc(Cl)s2)[n+]2cccc(C)c2)c1	TDP1 cell CPT 18µM, TDP1 cell noCPT 21µM
O=C(CSc1ccccc1)NC1CC1	none (no result: ELG1 DNA repair)
COc1cccc(CN(C)C(=O)c2ccc(OCC(=O)Nc3cccc(C(F)(F)F)c3)c(OC)c2)c1	IL1B secr inh -62, HT1080-NT tox inconclusive, ELG1 DNA repair 15µM, HT1080 IDH1KD tx inconclusive, TDP1 cell CPT 10µM, TDP1 cell noCPT 9.2µM
O=C(NCCc1ccccc1Cl)c1ccc(Cn2c(=O)c3cccn3c3cccnc32)cc1	TDP1 cell CPT 10µM, TDP1 cell noCPT 10µM (no result: IL1B secr inh, HT1080-NT tox, ELG1 DNA repair, HT1080 IDH1KD tx)
CCOC(=O)C1(CCc2ccccc2)CCN(Cc2c(O)cccc2OC)CC1	IL1B secr inh -91.7, HT1080-NT tox inconclusive, ELG1 DNA repair inconclusive, HT1080 IDH1KD tx 32.6µM, TDP1 cell CPT 25.9µM, TDP1 cell noCPT 13µM
COc1ccc(CCCNC(=O)C2(C)Cc3c(-c4ccc5c(c4)OCO5)ccnc3O2)cc1 (stereo unspecified)	HT1080-NT tox inconclusive, HT1080 IDH1KD tx inconclusive, TDP1 cell CPT 5.2µM, TDP1 cell noCPT 5.8µM (no result: ELG1 DNA repair)
CC(NC(=O)NC1CCCCC1)C(c1cccs1)N1CCN(c2ccccc2)CC1 (stereo unspecified)	IL1B secr inh inconclusive, ELG1 DNA repair inconclusive, TDP1 cell CPT inconclusive, TDP1 cell noCPT 21µM
Cc1ccc(-n2nc(C(=O)N3CCN(c4ccccc4F)CC3)c3c4ccccc4n(C)c3c2=O)cc1	none (no result: IL1B secr inh, HT1080-NT tox, ELG1 DNA repair, HT1080 IDH1KD tx)
O=C(CCc1cccnc1)NCC1Cc2cccc(-c3ncccn3)c2O1 (stereo unspecified)	none (no result: IL1B secr inh, HT1080-NT tox, ELG1 DNA repair, HT1080 IDH1KD tx)
CC(=O)N1CCc2c(sc(NC(=O)Cc3ccccc3)c2C(N)=O)C1	none
COc1ccccc1-c1nnc(SCC(=O)Nc2ccc(N3CCOCC3)cc2)n1N	ELG1 DNA repair inconclusive
Cc1ccc(S(=O)(=O)SC/C=C/CSS(=O)(=O)c2ccc(C)cc2)cc1	HT1080-NT tox inconclusive, TDP1 cell CPT inconclusive, TDP1 cell noCPT 14.6µM (no result: ELG1 DNA repair)
COc1ccc(C2/C(=C(/O)c3ccc(F)cc3)C(=O)C(=O)N2c2ccccn2)cc1OC (stereo unspecified)	TDP1 cell CPT inconclusive, TDP1 cell noCPT 23µM
CN1C(=S)SC(C)(C)C1N(O)C(=O)Nc1ccc(Cl)cc1 (stereo unspecified)	TDP1 cell CPT inconclusive, TDP1 cell noCPT inconclusive
